From PubChem BioAssay (EPA / NIEHS)
Values joined by “and” are separate entries in the source; they are usually repeats but may differ in a detail not shown here. Identical values can stand only once. Results filed as inconclusive are left out. Some compounds were tested as several samples or in several runs, with calls that do not always agree. Active and inactive are the calls of the source. How the source made its calls, unless noted: active means hit-call score of the fitted dose curve at least 0.9, where 1 is the maximum; inactive means score below 0.9.

Tests used:
[1] = ATG_NFI_CIS: Attagene CIS-FACTORIAL HepG2 Assay for human Nuclear Factor I (NFI) (AID 2282989); details: HepG2 cis-regulatory reporter, NFI response element transcription; actives raise or lower the signal
Method in brief: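 Transient MRTU transfection of HepG2 → 24 h chemical dosing → total RNA, oligo(dT) RT → PCR, 6-FAM primer extension, HpaI cut → capillary electrophoresis. Endpoint fitted bidirectionally relative to DMSO.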

[2] = biological target: Myc proto-oncogene protein (Homo sapiens) (UniProt P01106); assay: ATG_Myc_CIS: Attagene CIS-FACTORIAL HepG2 Assay for human Myelocytomatosis (Myc) Proto-Oncogene Transcription Factor (AID 2282990); details: HepG2, Attagene cis-reporter transcription factor activity; actives raise or lower the signal
Method in brief: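 Cells of the HepG2 human liver line bear multiple cis-driven reporter transcription units. Reporter mRNA after 24 h exposure is reverse-transcribed, amplified, labelled and resolved by capillary electrophoresis, with gain- or loss-of-signal fitting relative to DMSO.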

[3] = ATG_NRF2_ARE_CIS: Attagene CIS-FACTORIAL HepG2 Assay for human Nuclear Factor Erythroid 2 Related Factor 2 (NFR2) response to Antioxidant Response Elements (ARE) (AID 2282992); details: HepG2 Attagene ARE/NRF2 reporter, transcription factor activity; actives raise or lower the signal;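 on AC50: reporter mRNA level measured by RT-PCR and capillary electrophoresis fluorescence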
Method in brief: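 Readout: reporter mRNA quantified by RT-PCR plus FAM-labelled primer extension, HpaI digestion and capillary electrophoresis, 24 h after dosing transfected HepG2 cells. Gain or loss of signal is fitted bidirectionally against DMSO baseline.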

[4] = ATG_Oct_MLP_CIS: Attagene CIS-FACTORIAL HepG2 Assay for human Octamer-Binding Transcription Factor (Oct) (AID 2282993); details: HepG2 Attagene cis-factorial Oct reporter, mRNA; actives raise or lower the signal
Method in brief: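 Transient MRTU transfection of HepG2 → 24 h compound treatment → RNA isolation, reverse transcription, PCR → 6-FAM primer extension, HpaI digest → capillary electrophoresis. Activity fitted both directions against DMSO.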

[5] = biological target: Cellular tumor antigen p53 (Homo sapiens) (UniProt P04637); assay: ATG_p53_CIS: Attagene CIS-FACTORIAL HepG2 Assay for human p53 Transcription Factor (AID 2282994); details: HepG2 p53 cis-element reporter, Attagene mRNA; actives raise or lower the signal
Method in brief: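 Read-out: reporter mRNA by RT-PCR plus capillary electrophoresis with fluorescence detection. Human HepG2 liver cells carried transfected multi-reporter cis-element constructs, dosed 24 h. Gain or loss of signal fitted bidirectionally against DMSO control.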

[6] = BSK_3C_TissueFactor: BioMAP Diversity Plus: 3C Assay for Tissue Factor Biomarker Activity (AID 2282997); details: BioMAP 3C HUVEC, tissue factor biomarker readout; actives raise or lower the signal
Method in brief: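 In this endothelial system, HUVEC are treated for 24 h and Tissue Factor is assessed by ELISA, normalised to DMSO.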

[7] = BSK_3C_VCAM1: BioMAP Diversity Plus: 3C Assay for Vascular cell adhesion molecule 1 (VCAM1) Biomarker Activity (AID 2282999); details: BioMAP 3C HUVEC, VCAM1 ELISA, cytokine-stimulated; actives raise or lower the signal
Method in brief: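 Activity fitted in both directions relative to DMSO, with ELISA measurement of the surface marker on primary HUVEC (3C) at 24 h post-treatment; parallel SRB staining (0.1% SRB, TCA-fixed, 560 nm) flagged overt cytotoxicity.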

[8] = BSK_4H_Eotaxin3: BioMAP Diversity Plus: 4H Assay for Eotaxin 3 Biomarker Activity (AID 2283000); details: primary human endothelial cells (HUVEC); actives raise or lower the signal
Method in brief: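 ELISA quantitation of CCL26 (Eotaxin-3) protein from chemically dosed human vascular endothelial cells at 24 h; increases and decreases both scored relative to DMSO-treated baseline.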

[9] = biological target: human Retinoic Acid Receptor beta (RARb), RARB (gene 5915) (UniProt P10826); assay: ATG_RARb_TRANS: Attagene TRANS-FACTORIAL HepG2 Assay for human Retinoic Acid Receptor beta (AID 2283004; active means hit-call score of the fitted dose curve at least 0.9, where 1 is the maximum)
Method in brief: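 Fluorescent capillary-electrophoresis detection of GAL4-UAS reporter mRNA defines the endpoint, with induction over DMSO-treated wells scored as activity. Transiently transfected human hepatoma HepG2 cells expressing exogenous NR–Gal4 proteins are exposed to test chemicals for 24 h.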

[10] = BSK_3C_Proliferation: Cell Proliferation Assessment in the BioMAP Diversity Plus: 3C Assay (AID 2283006); details: primary human endothelial cells (HUVEC);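 on AC50: potency may reflect either rise or fall in cell number versus DMSO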
Method in brief: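 Proliferation as total protein: sulforhodamine B (0.1%) stain of TCA-fixed subconfluent human umbilical vein endothelial cells, absorbance 560 nm, 48 h after dosing. Activity fitted in both directions against DMSO baseline.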

[11] = biological target: human Retinoic Acid Receptor gamma (RARg), RARG (gene 5916) (UniProt P13631); assay: ATG_RARg_TRANS: Attagene TRANS-FACTORIAL HepG2 Assay for human Retinoic Acid Receptor gamma (RARg) (AID 2283009; active means hit-call score of the fitted dose curve at least 0.9, where 1 is the maximum)
Method in brief: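 Transactivation of exogenous RARg-Gal4 fusion measured as reporter transcript induction after 24 h in transfected HepG2 cells. RNA reverse-transcribed, amplified, fluorescently labeled and resolved by capillary electrophoresis; increase relative to DMSO.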

[12] = biological target: human RAR-related Orphan Receptor beta (RORb), RORB (gene 6096) (UniProt Q92753); assay: ATG_RORb_TRANS: Attagene TRANS-FACTORIAL HepG2 Assay for human RAR-related Orphan Receptor beta (RORb) (AID 2283010; active means hit-call score of the fitted dose curve at least 0.9, where 1 is the maximum)
Method in brief: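 Read-out is reporter mRNA induction, quantified by RT-PCR with fluorescent capillary electrophoresis, 24 h post-dose in transiently transfected HepG2 expressing exogenous NR-Gal4 chimera. Activity fitted upward versus DMSO.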

[13] = ATG_NF_kB_CIS: Attagene CIS-FACTORIAL HepG2 Assay for human Nuclear Factor Kappa B (NF-kB) (AID 2282991); details: HepG2 Attagene cis-factorial NF-kB reporter mRNA; actives raise or lower the signal
Method in brief: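 Endpoint from a 52-component multiplexed HepG2 reporter panel: cis-regulated transcription units transiently transfected, 24 h dosing, reporter mRNA quantified by RT-PCR and capillary electrophoresis, scored as increase or decrease against DMSO.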

[14] = BSK_3C_uPAR: BioMAP Diversity Plus: 3C Assay for Urokinase-type plasminogen activator receptor (uPAR) Biomarker Activity (AID 2282998); details: BioMAP 3C HUVEC, uPAR biomarker ELISA; actives raise or lower the signal
Method in brief: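 ELISA readout of uPAR on human vascular endothelium (umbilical vein primary cells), taken 24 h after chemical dosing. Increases and decreases are both fitted relative to DMSO vehicle.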

[15] = biological target: human Peroxisome Proliferator-activated Receptor delta (PPARd), PPARD (gene 5467) (UniProt Q03181); assay: ATG_PPARd_TRANS: Attagene TRANS-FACTORIAL HepG2 Assay for human Peroxisome Proliferator-activated Receptor delta (PPARd) (AID 2283002; active means hit-call score of the fitted dose curve at least 0.9, where 1 is the maximum)
Method in brief: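 Cell-based TRANS reporter: HepG2, transient MRTU transfection, 24 h exposure. Readout = reporter mRNA (RT-PCR/CE, 6-FAM). Gain-of-signal fit vs DMSO control.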

[16] = read-out: Intercellular Adhesion Molecule 1 (ICAM1), ICAM1 (gene 3383); assay: BSK_3C_ICAM1: BioMAP Diversity Plus: 3C Assay for Intercellular Adhesion Molecule 1 (ICAM1) Biomarker Activity (AID 2283003); details: primary human endothelial cells (HUVEC); actives raise or lower the signal
Method in brief: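 ELISA readout of ICAM1 in human umbilical vein endothelial cells in the 3C system, taken 24 h post-dose. Gain or loss of signal versus DMSO was fitted in both directions, with SRB total-protein staining run in parallel.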

[17] = biological target: Peroxisome proliferator-activated receptor gamma (Homo sapiens) (UniProt P37231); assay: ATG_PPARg_TRANS: Attagene TRANS-FACTORIAL HepG2 Assay for human Peroxisome Proliferator-activated Receptor-gamma (PPARg) (AID 2283007; active means hit-call score of the fitted dose curve at least 0.9, where 1 is the maximum)
Method in brief: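 Endpoint reflects upward reporter mRNA change versus DMSO controls. Setup: transiently transfected HepG2, GAL4-UAS reporters driven by chimeric NR-Gal4, 24 h incubation, RT-PCR with capillary electrophoresis read-out.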

[18] = biological target: Nuclear receptor subfamily 1 group I member 2 (Homo sapiens) (UniProt O75469); assay: ATG_PXR_TRANS: Attagene TRANS-FACTORIAL HepG2 Assay for human Pregnane X Receptor (PXR) (AID 2283008; active means hit-call score of the fitted dose curve at least 0.9, where 1 is the maximum)
Method in brief: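 Trans-factorial format: exogenous NR-Gal4 fusion activity, not endogenous factor, in transfected human HepG2 liver cells. After 24 h dosing, RNA isolated, reverse-transcribed, amplified and resolved by capillary electrophoresis; induction scored versus DMSO.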

[19] = biological target: Retinoic acid receptor alpha (Homo sapiens) (UniProt P10276); assay: ATG_RARa_TRANS: Attagene TRANS-FACTORIAL HepG2 Assay for human Retinoic Acid Receptor alpha (RARa) (AID 2283005; active means hit-call score of the fitted dose curve at least 0.9, where 1 is the maximum)
Method in brief: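 Reporter transcripts, measured by RT-PCR with fluorescent labeling and capillary electrophoresis after 24 h dosing, reflect activity of an exogenous human RARa–GAL4 fusion in transiently transfected HepG2. Fitted for increase relative to DMSO.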

[20] = biological target: human Peroxisome Proliferator-activated Receptor alpha (PPARa), PPARA (gene 5465) (UniProt Q07869); assay: ATG_PPARa_TRANS: Attagene TRANS-FACTORIAL HepG2 Assay for human Peroxisome Proliferator-activated Receptor alpha (PPARa) (AID 2283001; active means hit-call score of the fitted dose curve at least 0.9, where 1 is the maximum;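 on AC50: potency for gain of reporter signal over DMSO so agonist or activator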)
Method in brief: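 Reporter transcripts quantified by RT-PCR plus capillary electrophoresis after 24 h treatment, fitted upward relative to DMSO. Cells: human HepG2 transiently carrying multiple GAL4-UAS reporter units driven by NR-Gal4 chimeras.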

Measured: AC50

Sequence of Peroxisome proliferator-activated receptor gamma (Homo sapiens) (P37231 whole entry, looked up, the tested form may be a part): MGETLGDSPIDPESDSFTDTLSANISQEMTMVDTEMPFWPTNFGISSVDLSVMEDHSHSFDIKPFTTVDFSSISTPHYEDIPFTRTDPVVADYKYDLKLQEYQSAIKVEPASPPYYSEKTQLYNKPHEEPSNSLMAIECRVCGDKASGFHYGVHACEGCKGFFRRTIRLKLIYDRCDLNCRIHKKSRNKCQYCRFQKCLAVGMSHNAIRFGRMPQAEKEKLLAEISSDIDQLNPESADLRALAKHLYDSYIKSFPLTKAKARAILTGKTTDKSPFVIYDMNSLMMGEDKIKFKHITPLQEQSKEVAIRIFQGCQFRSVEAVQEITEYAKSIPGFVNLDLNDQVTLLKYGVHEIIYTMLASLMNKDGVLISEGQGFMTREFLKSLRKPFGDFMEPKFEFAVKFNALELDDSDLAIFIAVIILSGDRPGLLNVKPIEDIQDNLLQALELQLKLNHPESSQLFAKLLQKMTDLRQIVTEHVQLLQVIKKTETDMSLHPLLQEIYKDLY
Sequence of Myc proto-oncogene protein (Homo sapiens) (P01106 whole entry, looked up): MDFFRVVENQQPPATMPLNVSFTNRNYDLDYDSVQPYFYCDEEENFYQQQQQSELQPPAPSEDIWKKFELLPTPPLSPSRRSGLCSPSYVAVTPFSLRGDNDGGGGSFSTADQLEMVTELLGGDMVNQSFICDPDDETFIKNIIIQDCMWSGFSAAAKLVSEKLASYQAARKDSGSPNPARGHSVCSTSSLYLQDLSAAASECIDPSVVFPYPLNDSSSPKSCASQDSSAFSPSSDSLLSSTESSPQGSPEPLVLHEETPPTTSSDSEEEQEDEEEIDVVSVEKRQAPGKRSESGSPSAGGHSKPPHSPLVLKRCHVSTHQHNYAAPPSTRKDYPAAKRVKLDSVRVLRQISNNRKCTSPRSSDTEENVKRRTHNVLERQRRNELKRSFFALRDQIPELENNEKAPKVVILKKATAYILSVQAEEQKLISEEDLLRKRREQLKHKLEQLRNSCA
Sequence of human Retinoic Acid Receptor beta (RARb), RARB (gene 5915) (P10826 whole entry, looked up, the tested form may be a part): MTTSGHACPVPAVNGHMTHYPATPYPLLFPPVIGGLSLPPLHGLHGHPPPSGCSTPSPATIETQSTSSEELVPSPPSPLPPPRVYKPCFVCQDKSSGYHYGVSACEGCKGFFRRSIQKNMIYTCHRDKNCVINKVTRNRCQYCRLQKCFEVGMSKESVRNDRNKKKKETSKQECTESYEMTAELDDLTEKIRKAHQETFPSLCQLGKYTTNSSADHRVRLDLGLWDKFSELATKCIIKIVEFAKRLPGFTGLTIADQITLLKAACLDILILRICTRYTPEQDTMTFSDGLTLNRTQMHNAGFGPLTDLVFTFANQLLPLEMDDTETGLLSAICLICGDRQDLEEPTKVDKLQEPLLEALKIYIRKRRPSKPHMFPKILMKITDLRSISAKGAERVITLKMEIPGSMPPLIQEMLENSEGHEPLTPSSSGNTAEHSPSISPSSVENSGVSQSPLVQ
Sequence of human RAR-related Orphan Receptor beta (RORb), RORB (gene 6096) (Q92753 whole entry, looked up, the tested form may be a part): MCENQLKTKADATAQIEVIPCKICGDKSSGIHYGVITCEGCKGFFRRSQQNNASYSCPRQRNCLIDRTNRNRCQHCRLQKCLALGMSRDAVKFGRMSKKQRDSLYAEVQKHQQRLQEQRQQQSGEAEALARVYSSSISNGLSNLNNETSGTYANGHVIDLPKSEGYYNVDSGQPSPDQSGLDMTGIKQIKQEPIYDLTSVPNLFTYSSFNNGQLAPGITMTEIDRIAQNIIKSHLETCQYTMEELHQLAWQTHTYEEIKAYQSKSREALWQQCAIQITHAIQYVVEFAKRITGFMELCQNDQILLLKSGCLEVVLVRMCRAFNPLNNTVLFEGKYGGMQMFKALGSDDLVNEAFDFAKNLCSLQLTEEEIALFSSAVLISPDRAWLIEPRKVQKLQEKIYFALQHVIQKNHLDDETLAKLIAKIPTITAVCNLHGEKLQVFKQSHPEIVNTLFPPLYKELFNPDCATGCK
Sequence of Nuclear receptor subfamily 1 group I member 2 (Homo sapiens) (O75469 whole entry, looked up, the tested form may be a part): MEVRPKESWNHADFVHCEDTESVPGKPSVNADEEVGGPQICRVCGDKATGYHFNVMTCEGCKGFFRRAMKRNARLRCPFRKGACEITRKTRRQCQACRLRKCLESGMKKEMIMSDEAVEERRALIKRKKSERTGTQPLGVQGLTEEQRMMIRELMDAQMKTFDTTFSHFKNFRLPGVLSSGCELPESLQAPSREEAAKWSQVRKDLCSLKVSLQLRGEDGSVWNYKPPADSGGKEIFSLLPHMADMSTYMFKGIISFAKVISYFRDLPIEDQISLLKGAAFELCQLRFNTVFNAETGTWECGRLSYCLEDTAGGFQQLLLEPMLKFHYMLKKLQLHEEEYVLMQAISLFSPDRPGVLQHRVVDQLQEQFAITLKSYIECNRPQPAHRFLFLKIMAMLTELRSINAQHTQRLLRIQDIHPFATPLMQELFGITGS
Sequence of human Peroxisome Proliferator-activated Receptor delta (PPARd), PPARD (gene 5467) (Q03181 whole entry, looked up): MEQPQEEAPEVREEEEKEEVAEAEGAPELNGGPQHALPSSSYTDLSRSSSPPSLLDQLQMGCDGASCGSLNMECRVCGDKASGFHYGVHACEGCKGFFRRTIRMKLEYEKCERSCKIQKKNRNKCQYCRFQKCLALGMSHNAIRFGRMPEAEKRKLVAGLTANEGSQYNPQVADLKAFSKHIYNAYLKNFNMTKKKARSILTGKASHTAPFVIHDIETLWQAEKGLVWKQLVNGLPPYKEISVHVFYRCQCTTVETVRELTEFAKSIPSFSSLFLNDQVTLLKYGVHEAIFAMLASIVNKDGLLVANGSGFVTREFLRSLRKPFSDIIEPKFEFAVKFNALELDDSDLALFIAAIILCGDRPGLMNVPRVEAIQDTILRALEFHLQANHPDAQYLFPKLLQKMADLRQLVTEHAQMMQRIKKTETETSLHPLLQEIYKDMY
Sequence of human Retinoic Acid Receptor gamma (RARg), RARG (gene 5916) (P13631 whole entry, looked up, the tested form may be a part): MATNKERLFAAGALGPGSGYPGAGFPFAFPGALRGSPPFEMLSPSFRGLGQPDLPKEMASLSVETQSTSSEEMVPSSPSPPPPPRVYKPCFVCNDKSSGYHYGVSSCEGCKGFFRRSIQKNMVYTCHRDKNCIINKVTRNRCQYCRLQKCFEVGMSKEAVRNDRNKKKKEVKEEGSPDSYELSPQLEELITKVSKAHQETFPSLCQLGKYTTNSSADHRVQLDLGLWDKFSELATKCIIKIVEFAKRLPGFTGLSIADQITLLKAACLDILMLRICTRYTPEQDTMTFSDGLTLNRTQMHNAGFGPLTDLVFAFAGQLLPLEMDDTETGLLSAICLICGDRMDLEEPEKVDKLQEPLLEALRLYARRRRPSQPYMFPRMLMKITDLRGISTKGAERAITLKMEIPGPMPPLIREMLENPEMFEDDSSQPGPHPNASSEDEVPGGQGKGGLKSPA
Sequence of Retinoic acid receptor alpha (Homo sapiens) (P10276 whole entry, looked up, the tested form may be a part): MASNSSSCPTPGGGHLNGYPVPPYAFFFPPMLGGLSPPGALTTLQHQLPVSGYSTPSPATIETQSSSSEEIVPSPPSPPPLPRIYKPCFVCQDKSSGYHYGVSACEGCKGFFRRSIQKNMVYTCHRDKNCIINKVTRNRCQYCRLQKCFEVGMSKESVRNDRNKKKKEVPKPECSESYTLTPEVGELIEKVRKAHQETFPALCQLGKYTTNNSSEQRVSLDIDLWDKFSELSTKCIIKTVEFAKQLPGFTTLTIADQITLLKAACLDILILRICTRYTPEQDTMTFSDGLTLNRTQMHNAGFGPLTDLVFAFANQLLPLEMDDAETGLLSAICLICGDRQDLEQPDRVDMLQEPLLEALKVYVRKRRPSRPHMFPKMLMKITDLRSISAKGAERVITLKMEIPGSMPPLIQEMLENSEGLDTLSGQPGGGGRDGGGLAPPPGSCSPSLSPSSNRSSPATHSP
Sequence of Cellular tumor antigen p53 (Homo sapiens) (P04637 whole entry, looked up): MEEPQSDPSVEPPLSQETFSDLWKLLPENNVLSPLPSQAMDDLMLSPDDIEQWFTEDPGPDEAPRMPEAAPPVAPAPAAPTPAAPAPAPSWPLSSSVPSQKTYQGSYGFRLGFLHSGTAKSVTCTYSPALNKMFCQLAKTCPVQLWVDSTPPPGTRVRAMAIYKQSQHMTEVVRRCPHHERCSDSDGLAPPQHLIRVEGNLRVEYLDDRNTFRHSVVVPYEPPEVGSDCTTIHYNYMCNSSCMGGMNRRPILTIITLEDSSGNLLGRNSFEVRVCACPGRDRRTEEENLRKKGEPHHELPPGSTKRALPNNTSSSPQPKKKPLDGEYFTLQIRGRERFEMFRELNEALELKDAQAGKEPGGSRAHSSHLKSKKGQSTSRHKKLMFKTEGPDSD
Sequence of human Peroxisome Proliferator-activated Receptor alpha (PPARa), PPARA (gene 5465) (Q07869 whole entry, looked up, the tested form may be a part): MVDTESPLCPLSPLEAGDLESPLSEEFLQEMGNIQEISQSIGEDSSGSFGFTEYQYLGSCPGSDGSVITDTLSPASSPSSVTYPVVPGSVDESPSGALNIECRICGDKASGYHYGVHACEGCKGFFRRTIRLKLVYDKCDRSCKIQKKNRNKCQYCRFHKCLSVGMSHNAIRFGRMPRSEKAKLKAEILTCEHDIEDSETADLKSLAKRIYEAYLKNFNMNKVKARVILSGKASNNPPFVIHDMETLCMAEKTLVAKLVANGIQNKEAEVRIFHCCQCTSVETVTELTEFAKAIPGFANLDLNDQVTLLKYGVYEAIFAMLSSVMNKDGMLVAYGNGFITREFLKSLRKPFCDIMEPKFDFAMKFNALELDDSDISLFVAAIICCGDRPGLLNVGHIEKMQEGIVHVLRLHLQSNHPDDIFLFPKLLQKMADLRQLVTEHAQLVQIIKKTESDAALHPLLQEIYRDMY

CC/C(=C(/CC)c1ccc(O)cc1)c1ccc(O)cc1
active: [1] 13.9 µM | [2] 18.6 µM | [3] 12.7 µM [middle of 4 runs] | [4] 16.7 µM and 11.1 µM and 16.6 µM | [5] 11.1 µM | [6] 27.1 µM | [7] 32.5 µM | [8] 27.6 µM | [10] 20 µM
inactive: [1] | [2] | [3] | [4] | [5] | [9] | [11] | [12]

c1ccc2n[nH]nc2c1
not listed: [9] | [11] | [20]
inactive: all other assays above

Cc1cn([C@H]2C[C@H](N=[N+]=[N-])[C@@H](CO)O2)c(=O)[nH]c1=O
not listed: [9] | [11] | [12] | [16] | [19]
inactive: all other assays above

c1ccc(C[n+]2cccc3ccccc32)cc1
active: [3] 67.9 µM
not listed: [9] | [12] | [19]
inactive: all other assays above

O=C1CCC(C2CCCCC2)CC1
inactive: [1] | [2] | [13] | [4] | [5] | [6] | [7] | [8] | [20] | [15] | [9] | [19] | [10] | [12]
active: [2] 187 µM | [3] 100 µM [middle of 4 runs] | [5] 166 µM | [17] 27.6 µM [middle of 4 runs]

CC(C)(O)c1ccc(CNC(=O)c2cccnc2Oc2ccc3nonc3c2)cc1
active: [20] 1.08 µM | [17] 27 µM | [18] 10.5 µM
not listed: [12] | [19]
inactive: all other assays above

O=CCCCC=O
inactive: [1] | [2] | [13] | [3] | [4] | [5] | [20] | [15] | [17] | [18] | [12]
active: [13] 73.1 µM | [3] 169 µM | [6] 30.3 µM | [7] 31.6 µM | [8] 31.4 µM | [10] 25.1 µM

Oc1ccc2ccccc2c1
active: [3] 15.5 µM and 5.76 µM | [5] 180 µM | [8] 15.7 µM | [10] 10.7 µM
inactive: [1] | [2] | [13] | [4] | [5] | [6] | [7] | [20] | [16] | [17] | [18] | [12]

CO[C@H]1/C=C/O[C@@]2(C)Oc3c(C)c(O)c4c(O)c(c(/C=N/N5CCN(C)CC5)c(O)c4c3C2=O)NC(=O)/C(C)=C\C=C\[C@H](C)[C@H](O)[C@@H](C)[C@@H](O)[C@@H](C)[C@H](OC(C)=O)[C@@H]1C
active: [3] 4.16 µM and 15.6 µM
not listed: [11] | [12] | [16] | [18] | [20]
inactive: all other assays above

NC(=O)c1nc(-c2cccc(-c3cc(F)ccc3OCC(F)(F)C(F)(F)F)c2)n[nH]1
active: [3] 8.83 µM | [4] 27.4 µM | [6] 29.7 µM | [14] 26.6 µM | [7] 35.7 µM | [8] 37 µM | [10] 32.4 µM | [17] 13 µM | [18] 8.71 µM
inactive: [1] | [2] | [13] | [5] | [15]

COc1ccc2cc(S(=O)(=O)N[C@H](CC(=O)N[C@H](Cc3ccc(CN4[C@H](C)CCC[C@@H]4C)cc3)C(=O)N(C)C(C)C)c3ccc4c(c3)OCO4)ccc2c1
active: [3] 11 µM | [4] 11 µM | [5] 11 µM | [6] 5.1 µM | [14] 19.1 µM | [7] 16.4 µM | [8] 11.3 µM | [10] 22 µM
inactive: [1] | [2] | [13] | [20] | [17] | [18]

CCCC(=O)OCCC(C)C
not listed: [12] | [15] | [17] | [18] | [20]
inactive: all other assays above
